Assay results as given in PubChem BioAssay (NCATS).
Records with an inconclusive call do not appear. The source made the active and inactive calls. Unless noted, calls come from the whole dose curve; as a rule, active = well fitted cell-killing curve with a large enough effect; inconclusive = small, poorly fitted or top-dose-only effect; inactive = flat fitted curve, though single readings scatter.

Columns and labels:
[1] = Cell Viability - LYMP2-025 (AID 976);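 note: series mostly up to about 92 µM; plate controls were DMSO only for no effect and tetraoctylammonium bromide control for full effect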
Outline: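 Acute cytotoxicity is scored as a concentration-dependent fall in intracellular ATP, measured by luciferase luminescence, in human lymphoblastoid LYMP2-025 cells exposed to compound for 24 hours at 37 C. AC50 values come from standard Hill fits.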

[2] = Cell Viability - LYMP2-002 (AID 977);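 note: series mostly up to about 92 µM; compound exposure lasted 24 h at 37 °C; plate controls were DMSO only for no effect and 92 µM tetraoctylammonium bromide for full effect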
Outline: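 In this qHTS viability screen, 2500 human lymphoblastoid cells per well receive compound for 24 hr at 37 C, and luciferase-based ATP luminescence gives the viability signal. Tetraoctylammonium bromide serves as positive control.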

[3] = Cell Viability - LYMP2-006 (AID 978); note: series mostly up to about 92 µM; % is set by controls: 0 for no effect and ±100 for the full control effect; nearly all actives have a fitted effect of over 60% in size
Outline: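 In this cytotoxicity screen, the human lymphoblastoid line grew in complete medium with test compounds for 24 hr at 37 C. Cellular ATP served as the viability signal.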

[4] = Cell Viability - LYMP2-007 (AID 979);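 note: cells exposed to compound for 24 h before reading; 0% = DMSO only and the negative end = 92 µM tetraoctylammonium bromide; nearly all actives have a fitted effect of over 60% in size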
Outline: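 Cells are seeded at 2500 per well and rested 5 hr. Compounds are then added over a concentration series for 24 hr at 37 C. CellTiter-Glo is added for 30 min at room temperature before luminescence reading.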

[5] = Cell Viability - LYMP2-008 (AID 980); note: % is set by controls: 0 for no effect and ±100 for the full control effect; nearly all actives have a fitted effect of over 60% in size
Outline: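 Cells seeded at 2500/well and rested 5 hr at 37 C; compounds added over a concentration range and incubated 24 hr at 37 C; CellTiter-Glo added, 30 min at room temperature; luminescence read and AC50 fitted with Hill model.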

[6] = Cell Viability - LYMP2-010 (AID 981); note: % is set by controls: 0 for no effect and ±100 for the full control effect; nearly all actives have a fitted effect of over 55% in size
Outline: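 Steps: seed 2500 LYMP2-010 cells per well; incubate 5 hr at 37 C; add compound; incubate 24 hr at 37 C; add CellTiter-Glo, wait 30 min at room temperature; read luminescence. Concentration-response fitted to Hill equation for AC50.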

[7] = Cell Viability - LYMP2-012 (AID 982);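 note: cellular ATP by luciferase luminescence where a drop means cytotoxicity; cells exposed to compound for one day before reading; 0% = DMSO only and full loss = 92 µM tetraoctylammonium bromide; nearly all actives have a fitted effect of over 55% in size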
[8] = Cell Viability - LYMP2-016 (AID 984); note: % is set by controls: 0 for no effect and ±100 for the full control effect; nearly all actives have a fitted effect of over 55% in size
Outline: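 Concentration-dependent ATP depletion measured in LYMP2-016 lymphoblastoid cells, 24 h, 37 C; luciferase-based luminescent detection; Hill-equation AC50.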

[9] = Cell Viability - LYMP2-018 (AID 985);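 note: compound exposure lasted 24 hr at 37 °C; plate controls were DMSO only for no effect and tetraoctylammonium bromide at 92 µM for full effect; nearly all actives have a fitted effect of over 50% in size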
Outline: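 Seed 2500 lymphoblastoid cells per well, incubate 5 hr at 37 C, add compound and incubate 24 hr at 37 C, add CellTiter-Glo, wait 30 min at room temperature, then read luminescence.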

[10] = Cell Viability - LYMP2-020 (AID 986);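 note: series mostly up to about 92 µM; plate controls were DMSO only for no effect and tetraoctylammonium bromide at 92 µM for full effect; nearly all actives have a fitted effect of over 55% in size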
Outline: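 Seed 2500 cells per well and incubate 5 hr at 37 C. Add compounds at a concentration series and incubate 24 hr at 37 C. Add CellTiter-Glo, wait 30 min at RT, read luminescence, and fit a Hill curve for AC50.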

[11] = Cell Viability - LYMP2-022 (AID 987)
Outline: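 Cells were seeded at 2500 per well, rested 5 hr at 37 C, and treated with titrated compounds for 24 hr at 37 C. Cellular ATP was then quantified by luciferase luminescence, and AC50 values were derived from Hill-modelled concentration-response curves.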

[12] = Cell Viability - LYMP2-024 (AID 988);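 note: plate controls were DMSO only for no effect and 92 µM tetraoctylammonium bromide for full effect; nearly all actives have a fitted effect of over 60% in size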
Outline: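 qHTS cytotoxicity, human lymphoblastoid line, complete medium; 24 h cpd treatment, 37 C; CellTiter-Glo ATP luminescence readout; tetraoctylammonium bromide positive control; AC50 via Hill fit.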

[13] = Cell Viability - LYMP2-026 (AID 989); note: % is set by controls: 0 for no effect and ±100 for the full control effect; nearly all actives have a fitted effect of over 50% in size
Outline: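 Cells are seeded at 2500 per well and held 5 hr at 37 C. Compounds are added in concentration series for 24 hr, then CellTiter-Glo reagent is applied and luminescence read.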

[14] = Cell Viability - LYMP1-002 - Assay at 40 hr (AID 994)
Outline: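 Cells are plated at 2500 per well and rested 5 hr at 37 C. Compounds are added and incubated 40 hr at 37 C. CellTiter-Glo reagent is added for 30 min at room temperature before luminescence is read.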

[15] = qHTS Assay for Identification of Small Molecule Inducers of Hypoxia Response (AID 2120; active = well fitted curve in the direction sought with a large enough effect in the signal ratio, with a control signal flat, not every such curve was filed as active; the % refers to the signal ratio; note: 0% is about no effect)
Outline: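 Cell-based qHTS for reporter induction: hypoxia response element controlled beta-lactamase in ME-180 cells. Compounds incubated 17 h at 37 degrees C; activity from blue/green (460/530 nm) ratio, inducers ranked by AC50.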

[16] = target: Estrogen receptor (Homo sapiens) (UniProt P03372); experiment: qHTS assay for small molecule agonists of estrogen receptor alpha signaling (AID 588514; calls by dose curve;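 note: 0% = vehicle only and 100% = reference agonist; nearly all actives have a fitted effect of over 70% in size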)
Outline: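 Efficacy is expressed against 20 nM 17-beta-estradiol (100%) and DMSO basal (0%); EC50 from Hill equation. Assay: beta-lactamase reporter in ER-alpha-UAS-bla HEK 293 cells, 18 h compound incubation, CCF4 detection.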

[17] = Cell Viability - LYMP2-014 (AID 983);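 note: series mostly up to about 92 µM; plate controls were DMSO only for no effect and 92 µM tetraoctylammonium bromide for full effect; nearly all actives have a fitted effect of over 50% in size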
Outline: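 Cells are plated at 2500/well and left 5 hr at 37 C. Compounds are added across a concentration range and incubated 24 hr at 37 C in complete medium. CellTiter-Glo is added, and luminescence is read after 30 min at room temperature.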

[18] = Cell Viability - LYMP1-002 - Assay at 24 hr (AID 993); note: % is set by controls: 0 for no effect and ±100 for the full control effect
Outline: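 Acute toxicity is measured as concentration-dependent loss of cellular ATP in a human lymphoblastoid line (Coriell LYMP1-002) after 24 h treatment in complete medium. ATP is quantified by luciferase luminescence and AC50 derived by Hill modelling.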

[19] = target: Androgen receptor (Homo sapiens) (UniProt P10275); experiment: qHTS assay for small molecule agonists of androgen receptor signaling (AID 588515; active = well fitted curve in the direction sought with a large enough effect in the signal ratio, with a control signal flat; the % refers to the signal ratio; note: % is set by controls: 0 for no effect and ±100 for the full control effect); details: AR-UAS-bla HEK293, beta-lactamase ratio, agonist 16 h; active compounds read high
Outline: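 Stimulation of an AR-responsive β-lactamase reporter in GripTite HEK293 cells was measured after 16 h compound exposure at 37 °C, via CCF4 fluorescence after 2 h RT. EC50 from Hill fits, normalized to R1881 at 30 nM.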

Chain of Androgen receptor (Homo sapiens) (P10275 whole entry, looked up): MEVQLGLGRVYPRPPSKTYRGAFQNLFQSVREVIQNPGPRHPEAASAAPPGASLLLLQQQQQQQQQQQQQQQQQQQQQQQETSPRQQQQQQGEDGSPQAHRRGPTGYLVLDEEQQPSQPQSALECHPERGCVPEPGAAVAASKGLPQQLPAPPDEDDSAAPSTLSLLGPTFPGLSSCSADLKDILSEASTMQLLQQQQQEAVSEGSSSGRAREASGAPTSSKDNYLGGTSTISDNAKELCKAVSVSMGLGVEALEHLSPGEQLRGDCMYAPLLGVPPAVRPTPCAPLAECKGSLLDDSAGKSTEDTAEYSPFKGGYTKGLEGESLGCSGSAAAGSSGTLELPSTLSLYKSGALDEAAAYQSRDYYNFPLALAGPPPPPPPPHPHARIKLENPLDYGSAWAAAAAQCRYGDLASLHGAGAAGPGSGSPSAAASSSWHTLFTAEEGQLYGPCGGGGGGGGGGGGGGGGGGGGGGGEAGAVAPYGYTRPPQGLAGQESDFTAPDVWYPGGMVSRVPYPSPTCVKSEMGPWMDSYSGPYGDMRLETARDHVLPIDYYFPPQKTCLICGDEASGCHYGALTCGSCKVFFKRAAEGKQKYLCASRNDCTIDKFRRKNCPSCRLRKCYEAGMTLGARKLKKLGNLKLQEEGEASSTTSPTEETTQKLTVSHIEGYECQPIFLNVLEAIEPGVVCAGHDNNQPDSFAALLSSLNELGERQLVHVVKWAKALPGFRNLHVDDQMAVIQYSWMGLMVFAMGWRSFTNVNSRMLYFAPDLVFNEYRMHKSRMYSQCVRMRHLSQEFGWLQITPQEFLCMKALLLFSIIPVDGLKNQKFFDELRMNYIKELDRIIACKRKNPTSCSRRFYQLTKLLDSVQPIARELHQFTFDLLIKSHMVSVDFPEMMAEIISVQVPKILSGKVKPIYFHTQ
Chain of Estrogen receptor (Homo sapiens) (P03372 whole entry, looked up): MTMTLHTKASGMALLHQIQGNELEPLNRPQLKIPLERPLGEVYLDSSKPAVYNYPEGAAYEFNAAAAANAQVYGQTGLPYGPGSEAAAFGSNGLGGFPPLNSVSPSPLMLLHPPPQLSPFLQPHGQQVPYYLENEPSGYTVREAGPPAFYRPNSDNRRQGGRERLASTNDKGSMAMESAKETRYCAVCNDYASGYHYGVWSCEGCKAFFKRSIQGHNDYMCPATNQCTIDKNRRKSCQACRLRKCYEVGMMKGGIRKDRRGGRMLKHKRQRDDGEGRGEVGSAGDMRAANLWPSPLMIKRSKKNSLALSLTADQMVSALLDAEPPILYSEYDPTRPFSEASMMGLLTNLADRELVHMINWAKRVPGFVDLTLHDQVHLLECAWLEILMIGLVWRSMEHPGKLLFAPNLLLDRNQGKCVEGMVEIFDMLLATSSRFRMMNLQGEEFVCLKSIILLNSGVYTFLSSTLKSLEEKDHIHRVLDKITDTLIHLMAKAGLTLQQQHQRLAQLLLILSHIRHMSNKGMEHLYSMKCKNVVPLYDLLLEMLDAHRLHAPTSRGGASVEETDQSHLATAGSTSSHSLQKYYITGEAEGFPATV

Cc1cccc([N+](=O)[O-])c1C(=O)O
inactive: Potency [1] | Potency [2] | Potency [3] | Potency [4] | Potency [5] | Potency [6] | Potency [7] | Potency [8] | Potency [9] | Potency [10] | Potency [11] | Potency [12] | outcome [13] | Potency [14] | outcome [15] | Potency [16]

CCCCCCCCC
inactive: Potency [1] | Potency [2] | Potency [3] | Potency [4] | Potency [5] | Potency [6] | Potency [7] | Potency [17] | Potency [8] | Potency [9] | Potency [10] | Potency [11] | Potency [12] | outcome [13] | Potency [18] | Potency [14] | outcome [15] | Potency [16]

CCCC(C)CO (stereo not given)
inactive: Potency [1] | Potency [2] | Potency [3] | Potency [4] | Potency [5] | Potency [6] | Potency [7] | Potency [17] | Potency [9] | Potency [10] | Potency [11] | Potency [12] | outcome [13] | Potency [18] | Potency [14] | outcome [15] | activation [19] -5.4%

COc1ccc(N)c(OC)c1
inactive: Potency [1] | Potency [2] | Potency [3] | Potency [4] | Potency [5] | Potency [6] | Potency [7] | Potency [17] | Potency [8] | Potency [9] | Potency [10] | Potency [11] | Potency [12] | outcome [13] | Potency [18] | Potency [14] | outcome [15] | Potency [16]

CC(=O)C1(C)CC2=C(CCCC2(C)C)CC1C (stereo not given)
inactive: Potency [1] | Potency [2] | Potency [3] | Potency [4] | Potency [5] | Potency [6] | Potency [7] | Potency [17] | Potency [8] | Potency [9] | Potency [10] | Potency [11] | Potency [12] | outcome [13] | Potency [18] | Potency [14] | outcome [15] | activation [19] -4.48%

Cc1cc(C)cc(O)c1
inactive: Potency [1] | Potency [2] | Potency [3] | Potency [4] | Potency [5] | Potency [6] | Potency [7] | Potency [17] | Potency [8] | Potency [9] | Potency [10] | Potency [11] | outcome [13] | Potency [18] | Potency [14] | outcome [15] | Potency [16]

CC(C)CCOC(=O)/C=C/c1ccccc1
inactive: Potency [1] | Potency [2] | Potency [3] | Potency [4] | Potency [5] | Potency [6] | Potency [7] | Potency [17] | Potency [8] | Potency [9] | Potency [10] | Potency [11] | Potency [12] | outcome [13] | Potency [18] | Potency [14] | outcome [15] | Potency [16]

CC(C=O)Cc1ccc(C(C)(C)C)cc1 (stereo not given)
inactive: Potency [1] | Potency [2] | Potency [3] | Potency [4] | Potency [5] | Potency [6] | Potency [7] | Potency [17] | Potency [8] | Potency [9] | Potency [10] | Potency [11] | Potency [12] | Potency [14] | outcome [15] | activation [19] 8.05%

O=[N+]([O-])c1cccc(C(F)(F)F)c1
inactive: Potency [1] | Potency [2] | Potency [3] | Potency [4] | Potency [5] | Potency [6] | Potency [7] | Potency [8] | Potency [9] | Potency [10] | Potency [11] | Potency [12] | outcome [13] | Potency [18] | Potency [14] | outcome [15] | Potency [16]
